Laboratory results from PubChem BioAssay (NCI).
This is part of a sample that, as a whole, favours compounds with a hit. Of some 79,000 tested, about 15% had one in any assay. Rule as the data show it: active = growth inhibition above about 70%; inactive = the rest.

How the values were obtained:
[1] = NCI Yeast Anticancer Drug Screen. Data for the rad50 strain (AID 155);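 also: 0% = growth of vehicle-only cultures of the same strain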; details: S. cerevisiae rad50 strain growth inhibition, stronger effect = higher value; at 50.0 µM unless noted
Summary of the method: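 Relative growth inhibition (compound vs vehicle) was measured in yeast with a defined repair-gene alteration.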

[2] = NCI Yeast Anticancer Drug Screen. Data for the mec2-1 strain (AID 157); details: S. cerevisiae mec2-1 strain, stronger effect = higher value; at 50.0 µM unless noted
Summary of the method: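 Cells of the genetically defined mec2-1 yeast strain are incubated with test compound. Inhibition of growth is calculated against vehicle-treated controls.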

[3] = NCI Yeast Anticancer Drug Screen. Data for the sgs1 mgt1 strain (AID 161);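 also: 0% = growth of cultures given vehicle only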; details: S. cerevisiae sgs1 mgt1 strain, stronger effect = higher value; at 50.0 µM unless noted
Summary of the method: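 Read-out: growth inhibition vs vehicle controls. Cells: mutant yeast strain deficient in DNA damage repair.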

[4] = NCI Yeast Anticancer Drug Screen. Data for the cln2 rad14 strain (AID 165);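 also: 0% = growth equal to vehicle treated cultures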; details: S. cerevisiae cln2 rad14 strain, stronger effect = higher value; at 50.0 µM unless noted
Summary of the method: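 The screen exposed genetically defined yeast (cln2 rad14) to test compounds and scored growth inhibition relative to vehicle-treated controls.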

[5] = NCI Yeast Anticancer Drug Screen. Data for the bub3 strain (AID 167); details: S. cerevisiae bub3 mutant strain, stronger effect = higher value; at 50.0 µM unless noted
Summary of the method: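 Screening used yeast with an engineered genetic alteration affecting cell cycle control. Compound-exposed cultures were compared with vehicle cultures, and reduced growth was taken as inhibition.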

[6] = NCI Yeast Anticancer Drug Screen. Data for the mlh1 rad18 strain (AID 175); details: S. cerevisiae mlh1 rad18 strain growth inhibition, stronger effect = higher value; at 50.0 µM unless noted
Summary of the method: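 Compound-treated yeast growth, normalised to vehicle controls. Strain bears defined DNA repair mutations.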

Measured: growth inhibition

c1ccc(-n2ncnn2)cc1
inactive: [1] -6.5% | [2] -11.3% | [3] -8.55% | [4] -41.1% | [5] 24.4% | [6] -1.75%

O=C(CC(=O)N1N=C(n2ccc3ccccc32)CC1c1ccccc1)Nc1ccc(Cl)cc1 (stereo unspecified)
inactive: [1] -25.3% | [2] -7.7% | [3] -16.8% | [4] 7.1% | [5] -4.35% | [6] -5%

CCOC(=O)c1[nH]c(=O)[nH]c(=O)c1[N+](=O)[O-]
inactive: [1] 0.4% | [2] -3.75% | [3] 7.15% | [4] 3.4% | [5] -11.9% | [6] -2.3%

O=c1ccc2ccccc2cc1
inactive: [1] 14.3% | [2] -18.6% | [3] 20.8% | [4] -39.9% | [5] 8.15% | [6] 8.4%

COc1ccc(C(=O)/C=C/c2ccc(OCC#N)cc2)cc1OC
inactive: [1] -39.5% | [2] -61.4% | [3] -38.5% | [4] -30.2% | [5] -33% | [6] -54.1%

COC(=O)C(Cc1nc2ccc(Cl)cc2[nH]c1=O)/C(=N\N)C(=O)Nc1cc(C)c(Cl)cc1S(=O)(=O)O (stereo unspecified)
inactive: [1] 24.9% | [2] -2% | [3] 5.5% | [4] -70.3% | [5] -3.35% | [6] 5.95%

N=c1oc2ccc(Cl)cc2cc1C(=O)Nc1ccccc1
inactive: [1] 32.2% | [2] 32.7% | [3] -10.6% | [4] 14.1% | [5] 15.6% | [6] -35%

COc1ccc(/C=N/NC(=S)NN)cc1
inactive: [1] -6.6% | [2] 9.1% | [3] 13% | [4] -18.9% | [5] 33.6% | [6] 13.2%

O=C(CCCN1CCC2(CC1)CC(=O)N(N1CCOCC1)C2=O)c1ccc(F)cc1
inactive: [1] -4.65% | [2] 6.1% | [3] 2.75% | [4] 4.5% | [5] -3.4% | [6] 14.9%

COc1ccccc1NC(=O)C(/C=N/C(=S)NNC(C)=O)=C(/C)O
inactive: [1] 0.7% | [2] -16.2% | [3] -27% | [4] -5.9% | [5] -12.6% | [6] 2.45%

O=C1OC(c2ccccc2)=N/C1=C/C=C/c1ccco1
inactive: [1] -10.9% | [2] -5.45% | [3] -6% | [4] -9.75% | [5] -1.6% | [6] -40.3%

O=C(CCCl)Nc1ccc(C(=O)CCc2cccc(NC(=O)CCCl)c2)cc1
inactive: [1] 28.9% | [2] 2.65% | [3] 7.75% | [4] 22.5% | [5] -0.65% | [6] 6.3%

O=C(Sc1ccc(Br)cc1)c1ccccc1
inactive: [1] 29.1% | [2] 24.2% | [3] 1.15% | [4] 13.2% | [5] 10.4% | [6] 1.25%

Oc1cccnc1Cl
inactive: [1] 12.9% | [2] -13.7% | [3] 17.4% | [4] 9.2% | [5] 13.7% | [6] 2.5%

CCCCCCCCCCCCCCCC(=O)c1ccccc1
inactive: [1] 33.2% | [2] 27.2% | [3] 28.4% | [4] 52.6% | [5] 21.1% | [6] 42.5%

CCOc1ccc(NC(=O)C(=O)CC(=O)c2c(C)n([O-])c3ccccc3[n+]2=O)cc1
inactive: [1] -5.95% | [2] 3.8% | [3] -34.5% | [4] 7.2% | [5] 0.1% | [6] -10.8%

CCOC(=O)c1cnc2c(cnn2CC)c1N1CCCCC1
inactive: [1] -13.9% | [2] 28.2% | [3] 18.9% | [4] -36.9% | [5] 36.6% | [6] 23.4%

C=C1C(=O)OCC1C(=O)OCC (stereo unspecified)
inactive: [1] 9.35% | [2] 7.7% | [3] -0.35% | [4] 3.35% | [5] -24.8% | [6] 14.2%

COc1ccc(OC)c(/C=N\NC(=O)N/N=C/c2cc(OC)ccc2OC)c1
inactive: [1] -9.4% | [2] -20.6% | [3] 11.3% | [4] -2.05% | [5] 22.8% | [6] -3.9%

COc1cc(Br)c(CC(NC=O)c2ccc(OC)c(OC)c2OC)cc1OC (stereo unspecified)
inactive: [1] 0.4% | [2] -0.1% | [3] -6.95% | [4] -7.8% | [5] -1.5% | [6] 23.9%

CN(C)CCN(C)C(=O)C1CCCN1C(=O)OCc1ccccc1 (stereo unspecified)
inactive: [1] -44.6% | [2] -56% | [3] -53.8% | [4] 9.3% | [5] -37.6% | [6] -46.8%

CSc1ncn(C)c1C(N)=O
inactive: [1] 0.1% | [2] 4.25% | [3] 1.5% | [4] -5.2% | [5] -3.25% | [6] 11.2%

O=[N+]([O-])c1cc(C(Nc2nncs2)Nc2nncs2)ccc1Cl
inactive: [1] 12.6% | [2] 8.25% | [3] 43.9% | [4] 11% | [5] 2.5% | [6] 46.6%

CCOC(=O)C1(Cc2ccccc2)Cc2cc3c(cc2C1)CCC3
inactive: [1] -23.1% | [2] -50.5% | [3] -23.7% | [4] -3.5% | [5] 2.6% | [6] -2.5%

CCCCCCCCCCSCC(=O)O
inactive: [1] -12.8% | [2] -24.6% | [3] -15.5% | [4] -3.3% | [5] -30.6% | [6] -29.5%

O=C(NCCCl)Nc1c(Cl)cccc1Cl
inactive: [1] -4.6% | [2] 14.3% | [3] 6% | [4] -18.6% | [5] 1.8% | [6] -4.2%

CC(=O)OCC1C2C=CC(C2)C1COC(C)=O (stereo unspecified)
inactive: [1] 2.2% | [2] -4.8% | [3] -5.1% | [4] -47.1% | [5] -2.9% | [6] 2.1%

N#Cc1c(-c2ccc(Cl)cc2)c(-c2ccc(Cl)cc2)nn(CCOC(=O)CCC(=O)OCCn2nc(-c3ccc(Cl)cc3)c(-c3ccc(Cl)cc3)c(C#N)c2=O)c1=O
inactive: [1] -11.7% | [2] 8.95% | [3] 5.5% | [4] -24.4% | [5] 4.75% | [6] 26.4%

CC(C)NCC(O)COc1cccc2[nH]c3ccccc3c12 (stereo unspecified)
inactive: [1] -2.75% | [2] -8.45% | [3] -8.5% | [4] -36.4% | [5] -0.8% | [6] -0.4%

COC(=O)C1(C(C)C(=O)c2ccccc2)NC(=S)NC(=O)C1C#N (stereo unspecified)
inactive: [1] -6.1% | [2] -16.7% | [3] -35.2% | [4] -11.8% | [5] -14.4% | [6] -25.8%

CN1N=CSC12C(=O)N(c1ccccc1)C(=O)N2c1ccccc1 (stereo unspecified)
inactive: [1] 0.4% | [2] -1.55% | [3] 0.95% | [4] 20.1% | [5] 3.15% | [6] -14.2%

O=C1N=C2Sc3ccc4ccccc4c3N2C1=O
inactive: [1] 21.2% | [2] 2.55% | [3] 24.1% | [4] 20.4% | [5] 5.5% | [6] 11.2%

CC(C)(CO)C(O)C(=O)NN (stereo unspecified)
inactive: [1] -2.8% | [2] 2.95% | [3] 8.6% | [4] -6.25% | [5] -3.9% | [6] 3.25%

c1ccc(-n2ncn[n+]2-c2ccccc2)cc1
inactive: [1] 6.55% | [2] 4.4% | [3] -0.3% | [4] 28.4% | [5] 32.8% | [6] 5.15%

Cc1ccccc1C(=O)c1cccc2cccc(C(=O)c3ccccc3C)c12
inactive: [1] 13% | [2] 0.75% | [3] -10.8% | [4] 7.8% | [5] 10.8% | [6] 1.15%

O=C(Cc1ccccc1)N/N=C(/c1nc2ccc([N+](=O)[O-])cc2[nH]c1=O)C(O)c1ccccc1Cl (stereo unspecified)
inactive: [1] 0.8% | [2] 2.6% | [3] 6.8% | [4] 2.2% | [5] 5.7% | [6] 16.1%

N#C/C(=C\C1CCCCC1Cl)C1CCC([N+](=O)[O-])CC1 (stereo unspecified)
inactive: [1] 12.6% | [2] 5.15% | [3] 17.2% | [4] -8.35% | [5] 32.8% | [6] 18.1%

Cc1[nH]c2ccccc2c1/C=C/c1c[nH]c2ccccc12
inactive: [1] 22% | [2] 29.9% | [3] 27.1% | [4] 15.8% | [5] 55.5% | [6] 40.4%

C=CCOC(=O)CC(=C)C(=O)O
inactive: [1] 18.9% | [2] 31% | [3] 15.8% | [4] -24.8% | [5] 6.2% | [6] 7.55%

CCOC(=O)c1cnc2sc3ccc4ccccc4c3n2c1=O
inactive: [1] 51.9% | [2] 23.4% | [3] 61% | [4] 36.1% | [5] 51.3% | [6] 60.7%

Nn1nnc2ccccc21
inactive: [1] 26.8% | [2] 24.8% | [3] 16.3% | [4] 33% | [5] 7.1% | [6] 32.1%
